We go through 17 compounds from ChEMBL document CHEMBL1961873, “Compounds: GSK PKIS; Assays: Nanosyn kinase panel” (2012).

Assay [1] addresses Tyrosine-protein kinase CSK (Homo sapiens) (UniProt P41240). The conditions noted are these: at 1 µM.
The target of assay [2] is T1, Discoidin domain-containing receptor 2 (Homo sapiens) (UniProt Q16832).
T1 sequence (whole entry): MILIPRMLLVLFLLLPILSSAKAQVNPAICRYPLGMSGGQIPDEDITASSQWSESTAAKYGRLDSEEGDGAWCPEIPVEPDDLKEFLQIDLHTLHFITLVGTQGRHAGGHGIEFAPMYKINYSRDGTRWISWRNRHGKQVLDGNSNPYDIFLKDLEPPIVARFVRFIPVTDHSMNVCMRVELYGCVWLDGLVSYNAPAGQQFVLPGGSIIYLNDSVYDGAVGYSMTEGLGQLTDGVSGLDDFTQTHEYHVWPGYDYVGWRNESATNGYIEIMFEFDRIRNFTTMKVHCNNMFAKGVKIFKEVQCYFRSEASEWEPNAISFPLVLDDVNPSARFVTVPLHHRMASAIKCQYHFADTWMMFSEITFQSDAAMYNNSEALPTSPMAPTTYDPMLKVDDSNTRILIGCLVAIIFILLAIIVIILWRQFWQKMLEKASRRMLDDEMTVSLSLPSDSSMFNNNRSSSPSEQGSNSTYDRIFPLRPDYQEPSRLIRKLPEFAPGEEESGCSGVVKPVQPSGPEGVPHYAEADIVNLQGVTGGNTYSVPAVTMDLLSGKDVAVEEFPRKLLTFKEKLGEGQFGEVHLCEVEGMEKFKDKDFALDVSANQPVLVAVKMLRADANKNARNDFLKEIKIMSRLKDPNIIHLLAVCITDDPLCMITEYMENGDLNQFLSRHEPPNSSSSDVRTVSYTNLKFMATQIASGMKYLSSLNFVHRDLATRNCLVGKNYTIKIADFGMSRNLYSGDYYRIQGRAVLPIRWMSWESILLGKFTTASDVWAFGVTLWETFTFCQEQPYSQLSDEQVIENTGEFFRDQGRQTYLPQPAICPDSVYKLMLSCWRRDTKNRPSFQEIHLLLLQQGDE
The conditions noted are these: at 0.1 µM.

Assay [3] addresses T1, Discoidin domain-containing receptor 2 (Homo sapiens). The conditions noted are these: at 1 µM.
The target of assay [4] is Epidermal growth factor receptor (Homo sapiens) (UniProt P00533). The conditions noted are these: at 0.1 µM.
Epidermal growth factor receptor (Homo sapiens), sequence (P00533 whole entry): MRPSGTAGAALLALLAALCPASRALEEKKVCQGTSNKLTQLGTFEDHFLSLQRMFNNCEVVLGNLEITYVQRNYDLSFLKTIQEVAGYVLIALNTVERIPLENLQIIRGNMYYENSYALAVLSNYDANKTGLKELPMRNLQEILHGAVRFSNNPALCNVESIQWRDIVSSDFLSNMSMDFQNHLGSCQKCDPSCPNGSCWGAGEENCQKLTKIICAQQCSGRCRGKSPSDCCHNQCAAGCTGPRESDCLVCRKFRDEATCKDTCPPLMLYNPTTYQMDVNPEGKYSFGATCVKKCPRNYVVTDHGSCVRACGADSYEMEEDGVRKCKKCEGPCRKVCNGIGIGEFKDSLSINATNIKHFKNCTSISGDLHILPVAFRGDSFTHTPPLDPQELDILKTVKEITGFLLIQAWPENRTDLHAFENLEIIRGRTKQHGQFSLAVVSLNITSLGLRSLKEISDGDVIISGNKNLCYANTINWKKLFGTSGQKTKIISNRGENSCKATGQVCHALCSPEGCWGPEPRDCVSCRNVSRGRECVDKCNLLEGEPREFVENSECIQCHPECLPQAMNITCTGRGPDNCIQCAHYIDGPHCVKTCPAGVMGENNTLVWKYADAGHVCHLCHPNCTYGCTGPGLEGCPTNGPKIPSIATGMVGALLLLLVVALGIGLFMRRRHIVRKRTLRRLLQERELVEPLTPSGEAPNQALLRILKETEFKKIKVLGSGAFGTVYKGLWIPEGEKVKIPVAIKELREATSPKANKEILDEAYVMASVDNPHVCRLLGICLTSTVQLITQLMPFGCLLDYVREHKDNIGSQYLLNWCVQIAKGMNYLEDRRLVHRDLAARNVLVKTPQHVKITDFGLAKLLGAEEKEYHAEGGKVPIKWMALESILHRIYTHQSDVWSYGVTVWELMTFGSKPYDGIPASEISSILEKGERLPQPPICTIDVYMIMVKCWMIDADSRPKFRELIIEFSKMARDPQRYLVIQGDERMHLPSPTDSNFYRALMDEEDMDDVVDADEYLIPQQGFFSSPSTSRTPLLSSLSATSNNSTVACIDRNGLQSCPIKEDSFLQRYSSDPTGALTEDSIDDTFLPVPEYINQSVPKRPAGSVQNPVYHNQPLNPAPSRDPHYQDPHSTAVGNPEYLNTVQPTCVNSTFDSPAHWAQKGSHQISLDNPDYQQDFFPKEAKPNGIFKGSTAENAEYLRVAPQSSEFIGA
Assay [5] has the same target. The conditions noted are these: at 1 µM.
Assay [6] relates to Epidermal growth factor receptor (Homo sapiens), P00533 [L858R]. The conditions noted are these: at 0.1 µM.
Epidermal growth factor receptor (Homo sapiens), P00533 [L858R], sequence (P00533 whole entry L858R): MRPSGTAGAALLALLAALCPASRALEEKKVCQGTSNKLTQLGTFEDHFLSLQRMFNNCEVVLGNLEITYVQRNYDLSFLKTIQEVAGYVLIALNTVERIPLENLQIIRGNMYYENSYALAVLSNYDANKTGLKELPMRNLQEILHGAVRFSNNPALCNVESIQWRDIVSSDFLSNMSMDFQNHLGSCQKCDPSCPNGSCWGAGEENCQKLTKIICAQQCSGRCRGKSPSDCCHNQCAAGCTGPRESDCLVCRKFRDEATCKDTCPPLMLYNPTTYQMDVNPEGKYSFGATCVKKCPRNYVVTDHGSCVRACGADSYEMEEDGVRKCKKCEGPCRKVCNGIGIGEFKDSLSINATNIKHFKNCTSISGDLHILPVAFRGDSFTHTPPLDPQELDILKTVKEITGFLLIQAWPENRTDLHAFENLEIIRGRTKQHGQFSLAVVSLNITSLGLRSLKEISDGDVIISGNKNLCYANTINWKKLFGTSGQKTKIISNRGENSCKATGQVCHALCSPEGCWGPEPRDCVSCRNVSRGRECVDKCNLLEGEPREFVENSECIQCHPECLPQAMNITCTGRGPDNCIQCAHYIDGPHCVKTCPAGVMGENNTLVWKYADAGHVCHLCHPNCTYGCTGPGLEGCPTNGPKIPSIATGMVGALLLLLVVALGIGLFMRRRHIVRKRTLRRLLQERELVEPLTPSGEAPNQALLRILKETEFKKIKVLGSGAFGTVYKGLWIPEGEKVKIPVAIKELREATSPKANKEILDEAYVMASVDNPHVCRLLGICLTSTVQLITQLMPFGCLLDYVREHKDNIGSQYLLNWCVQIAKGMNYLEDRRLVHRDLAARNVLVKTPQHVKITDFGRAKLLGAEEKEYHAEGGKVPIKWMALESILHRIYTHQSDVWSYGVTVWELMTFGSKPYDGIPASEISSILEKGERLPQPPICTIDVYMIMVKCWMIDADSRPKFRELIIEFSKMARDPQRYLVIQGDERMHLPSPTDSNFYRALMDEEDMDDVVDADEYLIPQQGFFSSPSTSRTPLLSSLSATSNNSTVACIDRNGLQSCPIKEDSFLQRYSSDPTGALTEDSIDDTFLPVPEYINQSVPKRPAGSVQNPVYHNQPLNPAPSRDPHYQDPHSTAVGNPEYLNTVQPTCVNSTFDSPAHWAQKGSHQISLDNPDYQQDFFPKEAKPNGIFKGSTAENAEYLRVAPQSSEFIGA
Assay [7] shares this test system. The conditions noted are these: at 1 µM.
For assay [8], the system named is Epidermal growth factor receptor (Homo sapiens), P00533 [L861Q]. The conditions noted are these: at 0.1 µM.
Epidermal growth factor receptor (Homo sapiens), P00533 [L861Q], sequence (P00533 whole entry L861Q): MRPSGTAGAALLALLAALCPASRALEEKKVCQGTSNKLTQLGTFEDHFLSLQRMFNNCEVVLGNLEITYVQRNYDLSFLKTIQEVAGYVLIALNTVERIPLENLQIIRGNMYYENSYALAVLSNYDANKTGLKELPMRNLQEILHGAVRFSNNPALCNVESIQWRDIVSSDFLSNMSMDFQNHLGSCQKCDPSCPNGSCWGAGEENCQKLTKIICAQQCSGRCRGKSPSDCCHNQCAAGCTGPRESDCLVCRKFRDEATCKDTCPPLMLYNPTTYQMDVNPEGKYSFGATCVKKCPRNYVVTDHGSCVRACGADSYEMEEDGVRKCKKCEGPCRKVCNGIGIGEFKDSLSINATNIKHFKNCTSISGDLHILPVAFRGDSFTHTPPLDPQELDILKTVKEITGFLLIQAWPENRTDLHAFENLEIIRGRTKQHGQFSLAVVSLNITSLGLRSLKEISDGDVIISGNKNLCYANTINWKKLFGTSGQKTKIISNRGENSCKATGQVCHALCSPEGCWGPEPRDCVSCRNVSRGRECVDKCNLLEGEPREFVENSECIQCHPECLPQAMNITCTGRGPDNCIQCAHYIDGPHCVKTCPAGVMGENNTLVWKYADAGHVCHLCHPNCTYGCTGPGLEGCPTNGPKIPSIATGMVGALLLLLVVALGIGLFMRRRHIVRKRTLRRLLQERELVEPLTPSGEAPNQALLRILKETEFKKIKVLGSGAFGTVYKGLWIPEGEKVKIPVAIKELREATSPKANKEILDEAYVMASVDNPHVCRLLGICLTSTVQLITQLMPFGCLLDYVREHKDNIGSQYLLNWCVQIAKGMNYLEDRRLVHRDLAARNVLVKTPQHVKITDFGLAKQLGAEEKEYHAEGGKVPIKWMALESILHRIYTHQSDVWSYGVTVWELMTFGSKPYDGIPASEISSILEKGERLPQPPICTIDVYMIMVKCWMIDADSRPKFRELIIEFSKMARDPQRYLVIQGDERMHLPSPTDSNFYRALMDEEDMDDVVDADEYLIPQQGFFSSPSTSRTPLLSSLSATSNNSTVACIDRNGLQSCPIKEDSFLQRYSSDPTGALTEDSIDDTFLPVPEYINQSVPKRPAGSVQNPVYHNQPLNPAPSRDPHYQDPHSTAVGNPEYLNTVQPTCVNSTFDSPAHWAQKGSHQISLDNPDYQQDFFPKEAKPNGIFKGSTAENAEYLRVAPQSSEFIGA
Assay [9] shares this test system. The conditions noted are these: at 1 µM.
Assay [10] has as its system Epidermal growth factor receptor (Homo sapiens), P00533 [T790M]. The conditions noted are these: at 0.1 µM.

Epidermal growth factor receptor (Homo sapiens), P00533 [T790M], sequence (P00533 whole entry T790M): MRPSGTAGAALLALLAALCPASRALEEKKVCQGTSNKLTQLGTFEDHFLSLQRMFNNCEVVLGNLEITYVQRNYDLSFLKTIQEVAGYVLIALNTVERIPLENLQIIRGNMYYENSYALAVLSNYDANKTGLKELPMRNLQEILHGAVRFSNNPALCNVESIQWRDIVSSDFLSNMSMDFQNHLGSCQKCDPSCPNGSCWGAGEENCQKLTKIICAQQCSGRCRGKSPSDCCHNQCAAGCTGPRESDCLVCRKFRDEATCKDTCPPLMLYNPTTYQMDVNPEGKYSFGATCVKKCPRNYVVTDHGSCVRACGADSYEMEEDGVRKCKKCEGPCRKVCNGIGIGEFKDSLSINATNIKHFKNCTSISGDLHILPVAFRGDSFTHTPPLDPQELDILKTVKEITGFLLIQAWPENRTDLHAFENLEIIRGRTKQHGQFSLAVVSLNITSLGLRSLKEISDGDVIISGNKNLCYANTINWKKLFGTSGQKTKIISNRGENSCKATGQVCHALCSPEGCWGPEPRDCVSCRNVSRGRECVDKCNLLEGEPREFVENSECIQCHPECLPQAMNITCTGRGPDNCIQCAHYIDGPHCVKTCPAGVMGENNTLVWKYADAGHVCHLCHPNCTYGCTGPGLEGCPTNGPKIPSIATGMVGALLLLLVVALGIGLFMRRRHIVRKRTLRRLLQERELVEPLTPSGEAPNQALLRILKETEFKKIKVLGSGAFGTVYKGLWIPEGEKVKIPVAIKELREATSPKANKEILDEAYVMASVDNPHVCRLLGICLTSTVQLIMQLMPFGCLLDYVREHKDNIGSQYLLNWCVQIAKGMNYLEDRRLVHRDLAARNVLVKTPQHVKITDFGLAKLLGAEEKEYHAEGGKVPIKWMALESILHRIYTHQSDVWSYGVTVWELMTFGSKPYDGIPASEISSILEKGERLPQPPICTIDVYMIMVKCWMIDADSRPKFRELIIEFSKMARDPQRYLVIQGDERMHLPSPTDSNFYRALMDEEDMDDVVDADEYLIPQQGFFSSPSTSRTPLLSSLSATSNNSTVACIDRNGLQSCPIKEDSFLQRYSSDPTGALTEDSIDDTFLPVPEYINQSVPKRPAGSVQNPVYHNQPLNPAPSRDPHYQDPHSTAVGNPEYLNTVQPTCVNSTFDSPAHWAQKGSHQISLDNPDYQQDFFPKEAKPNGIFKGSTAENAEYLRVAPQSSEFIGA

In the case of `CCn1c(-c2nonc2N)nc2c(C#CC(C)(C)O)nc(CN3CCCC3)cc21`, the inhibition is -4.12% in [1]; 1.3% in assay [2]; 5.64% in [3]; 1.34% in assay [4]; 1.12% in assay [5]; -0.22% in [6]. Besides, the inhibition in assay [7] is -1.48%; in [8], -1.77%; in [9], -4.01%; in assay [10], -2.21%.

As to `NC(=O)c1cccc(Nc2nccc(Nc3cccc4[nH]ncc34)n2)c1`, the inhibition in assay [1] amounted to 26.5%; in [2], 19.9%; in [3], 77.6%; in assay [4], 2.96%; in assay [5], 24.1%; in assay [6] it was 13.4%. Also, the inhibition in [7] was 70.1%; in [8], 3.36%; in assay [9] it was 27.8%; in assay [10] it was -1.89%.

For the compound `Nc1ncnc2occ(-c3ccc(NC(=O)Nc4cc(C(F)(F)F)cc(C(F)(F)F)c4)cc3)c12`, the inhibition came out at 20.6% in assay [1]; 67.7% in assay [2]; 84.4% in [3]; 0.56% in assay [4]; 0.39% in assay [5]; 1.34% in assay [6]. The inhibition in [7] was -2.77%; in assay [8], 2.29%; in assay [9], -2.09%; in assay [10] it was 1.48%.

`N#Cc1c(NC(=O)c2cccc3ccccc23)sc2c1CCCC2`: the inhibition in assay [1] was found to be 0.21%; in assay [2], 2.55%; in assay [3], 2.6%.

In the case of `CNC(=O)c1cncc(/C=C/c2c(Cl)cccc2Cl)c1`, the inhibition in assay [1] is 10.6%; in assay [2] it was 3.42%; in assay [3], 21.2%; in assay [4], -0.54%; in assay [5] it was 0.79%; in assay [6], 0.61%. Besides, the inhibition in [7] is 14.2%; in [8] it was 2.27%; in assay [9] it was 4.01%; in assay [10] it was 1.23%.

As to `COc1cc2ncn(-c3cc(O[C@H](C)c4ccccc4Cl)c(C(N)=O)s3)c2cc1OC`, the inhibition was 10.1% in assay [1]; 8.95% in assay [2]; 12% in [3]; 3.12% in assay [4]; 3.34% in assay [5]; 3.8% in assay [6]. In addition, the inhibition in assay [7] is 14.9%; in assay [8], 2.61%; in assay [9] it was 5.37%; in [10], 1.29%.

For `O=C1NC(=O)C(c2cccc(Cl)c2)=C1Nc1ccc(O)c(Cl)c1`, the inhibition in assay [1] is -5.59%; in assay [2] it was -1.25%; in assay [3], -1.13%; in [4], -0.21%; in [5] it was 1.12%; in [6] it was -2.01%. Besides, the inhibition in [7] was -0.47%; in assay [8], -0.43%; in assay [9], -0.33%; in assay [10], -0.72%.

Regarding `CN1CCC(C(=O)Nc2n[nH]c3nnc(-c4ccccc4)cc23)CC1`, the inhibition in assay [1] came to 6.5%; in assay [2], 0.55%; in assay [3] it was 1%; in assay [4], 10.2%; in [5], 7.57%; in assay [6], 1.7%. In addition, the inhibition worked out at 3.79% in assay [7], 2.96% in assay [8], 6.37% in [9] and 1.89% in [10].

As for `COc1cc2ncn(-c3cc(O[C@@H](C)c4ccccc4Cl)c(C(N)=O)s3)c2cc1OC`, the inhibition was 5.68% in assay [1]; 1.33% in assay [2]; 1.58% in assay [3]; 0.08% in [4]; 7.32% in assay [5]; 5.96% in [6]. Further, the inhibition in assay [7] worked out at 26.9%; in assay [8] it was 3.26%; in assay [9], 7.73%; in assay [10] it was 1.35%.

Consider `Nc1ncnc2occ(-c3ccc(NC(=O)Nc4cccc(C(F)(F)F)c4)cc3)c12`, for which the inhibition in assay [1] stood at 44.4%; in [2] it was 64%; in [3], 79.2%; in assay [4], 1.36%; in assay [5], 7.97%; in assay [6], 3.92%. Also, the inhibition in [7] stood at 6.22%; in assay [8] it was 2.76%; in assay [9] it was 3.15%; in assay [10], 2.8%.

In the case of `CCCN1CCC=C(c2ccc(Nc3nc(Nc4ccccc4C(N)=O)c4cc[nH]c4n3)c(C)c2)C1`, the inhibition was found to be 1.79% in assay [1]; 1.12% in assay [2]; 3.26% in assay [3]; 3.3% in assay [4]; 8.18% in assay [5]; 0.06% in assay [6]. In addition, the inhibition in [7] amounted to 9.35%; in [8], 1.44%; in assay [9] it was 6.61%; in [10] it was 2.92%.

For the compound `Cn1cc(C=C2C(=O)Nc3cccnc32)c2ccccc21`, the results for the inhibition in assay [1], in assay [2] and in assay [3] were -0.79%, 0.93% and 4.03%, respectively.

`COC(=O)Nc1nc2cc(Oc3cccc(NC(=O)Nc4cc(C(F)(F)F)ccc4F)c3)ccc2[nH]1`: the inhibition in [1] is 2.36%; in assay [2], 13.2%; in assay [3], 68.6%; in [4], 0.87%; in [5] it was 1.45%; in [6] it was -1.54%. In addition, the inhibition in assay [7] is 1.41%; in assay [8] it was -1.86%; in [9] it was -4.32%; in assay [10], -1.19%.

As for `COc1cc2ncn(-c3cc(OCc4ccccc4Cl)c(C(N)=O)s3)c2cc1OC`, the inhibition amounted to 4.61% in assay [1]; 0.71% in [2]; 0.75% in assay [3]; 2.48% in assay [4]; 8.81% in assay [5]; 1.49% in assay [6]. Further, the inhibition is 13.4% in assay [7], -0.11% in assay [8], 5.11% in assay [9] and -1.99% in assay [10].

With `Nc1nc(-c2ccccn2)c(-c2ccc3ncccc3n2)s1`, the inhibition in assay [1] is 4.7%; in [2], 3.14%; in assay [3] it was -1.29%; in assay [4], 1.32%; in assay [5], 1.23%; in assay [6], 3.43%. In addition, the inhibition came out at 2.31% in assay [7], 1.79% in assay [8], 4.31% in assay [9] and 1.91% in assay [10].

In the case of `CS(=O)(=O)CCNCc1ccc(-c2ccc3ncnc(Nc4ccc(OCc5ccccc5)c(Cl)c4)c3c2)o1`, the inhibition in assay [1] was found to be 5.6%; in assay [2], 3.48%; in assay [3], 9.08%; in assay [4], 82.5%; in assay [5], 85.6%; in [6], 61.7%. Besides, the inhibition in assay [7] came out at 93.6%; in assay [8] it was 52.9%; in assay [9] it was 87.6%; in assay [10], 2.68%.

On to `Cc1cccc(-c2n[nH]cc2-c2ccc3ncccc3n2)n1`, for which the inhibition in assay [1] was 0.97%; in [2], 0.57%; in [3], 0.86%; in assay [4], -0.16%; in [5] it was 0.24%; in assay [6] it was -0.08%. Also, the inhibition in assay [7] is -1.71%; in [8] it was -1.59%; in assay [9], -1.42%; in assay [10], -0.88%.
